Source: the supplement of paper PMC10849652
Targets with a hit are over-represented here; the source holds about 7,900 in all. About 0.6% of all pairs of compound and target were hits.

How the values were obtained:
Assay in all cases: log2 fold change, soluble protein after heating vs DMSO (PISA); higher = thermal stabilisation; K562 cells, 10 uM, 30 min; active = over 0.2 and 3.5 SD of the protein, either way, in both replicates (recomputed)
erlotinib = compound: C#Cc1cccc(Nc2ncnc3cc(OCCOC)c(OCCOC)cc23)c1 [erlotinib]
How it was run: (§1)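 K562 cells at 2×10^6 cells/mL were exposed to 10 μM compound for 30 min, then aliquots were heated for 3 min across 48°C-58°C, pooled, and extracted in PBS containing 0.5% NP-40 at 4°C. The supernatant after 21,000xg for 90 min was taken as soluble protein and measured by TMTpro 16plex LC-MS/MS with channel sums equalised. Thermal stability is reported relative to control samples, with values from duplicates. Fold changes are given on a log2 scale.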

[1] = compound: C/C(=N\NC(=O)C1=CC(=CC=C1)S(=O)(=O)N2CCOCC2)/C3=C(C=CC(=C3)Cl)O
How it was run: as §1

[2] = compound: C1=CC(=C(C=C1Cl)C2=NC3=NC=CN=C3C(=N2)NC4=CC=NC=C4)F
How it was run: as §1

[3] = compound: C1=CC(=CC=C1C2=NC3=C(N2)C=C(C=C3)C(=O)N)OC4=CC=C(C=C4)Cl
How it was run: as §1

[4] = compound: C1=CC2=C(C=CC(=C2)/C=C\3/C(=O)NC(=NCC4=CC=CS4)S3)N=C1
How it was run: as §1

[5] = compound: C1=CC2=NC=CN=C2C=C1/C=C/3\C(=O)NC(=O)S3
How it was run: as §1

[6] = compound: C1=CC=C(C=C1)C2=NC(=C(N2)C3=CC=NC=C3)C4=CC(=C(C=C4)Cl)O
How it was run: as §1

[7] = compound: C1=CC=C2C(=C1)C3=NNC4=CC=CC(=C43)C2=O
How it was run: as §1

[8] = compound: C1CCN(C1)C(=O)NC2=CC=CC(=C2)NC3=NC=C(C(=N3)NCCC4=CN=CN4)Br
How it was run: as §1

[9] = compound: C1CN(CCC1(CC2=CC=C(C=C2)Cl)N)C3=NC=NC4=C3C=CN4
How it was run: as §1

Measured: log2 fold change

LPIN1 isoform 7 (UniProt Q14693)
inactive: erlotinib 0.027 | [1] 0.068 | [2] 0.059 | [3] -0.043 | [4] -0.001 | [5] -0.102 | [6] -0.031 | [7] 0.015 | [8] -0.033 | [9] 0.025

KDELR2 (UniProt P33947)
inactive: erlotinib -0.06 | [1] -0.052 | [2] 0.048 | [3] -0.02 | [4] 0.042 | [5] 0.024 | [6] 0.201 | [7] 0.048 | [8] -0.102 | [9] 0.019

IP6K1 (UniProt Q92551)
inactive: erlotinib -0.054 | [1] 0.017 | [2] -0.24 | [3] 0 | [4] 0.25 | [5] -0.025 | [6] -0.088 | [7] 0.142 | [8] -0.083 | [9] 0.067

MAST4 (UniProt O15021)
Sequence of UniProt O15021 (O15021 whole entry, looked up): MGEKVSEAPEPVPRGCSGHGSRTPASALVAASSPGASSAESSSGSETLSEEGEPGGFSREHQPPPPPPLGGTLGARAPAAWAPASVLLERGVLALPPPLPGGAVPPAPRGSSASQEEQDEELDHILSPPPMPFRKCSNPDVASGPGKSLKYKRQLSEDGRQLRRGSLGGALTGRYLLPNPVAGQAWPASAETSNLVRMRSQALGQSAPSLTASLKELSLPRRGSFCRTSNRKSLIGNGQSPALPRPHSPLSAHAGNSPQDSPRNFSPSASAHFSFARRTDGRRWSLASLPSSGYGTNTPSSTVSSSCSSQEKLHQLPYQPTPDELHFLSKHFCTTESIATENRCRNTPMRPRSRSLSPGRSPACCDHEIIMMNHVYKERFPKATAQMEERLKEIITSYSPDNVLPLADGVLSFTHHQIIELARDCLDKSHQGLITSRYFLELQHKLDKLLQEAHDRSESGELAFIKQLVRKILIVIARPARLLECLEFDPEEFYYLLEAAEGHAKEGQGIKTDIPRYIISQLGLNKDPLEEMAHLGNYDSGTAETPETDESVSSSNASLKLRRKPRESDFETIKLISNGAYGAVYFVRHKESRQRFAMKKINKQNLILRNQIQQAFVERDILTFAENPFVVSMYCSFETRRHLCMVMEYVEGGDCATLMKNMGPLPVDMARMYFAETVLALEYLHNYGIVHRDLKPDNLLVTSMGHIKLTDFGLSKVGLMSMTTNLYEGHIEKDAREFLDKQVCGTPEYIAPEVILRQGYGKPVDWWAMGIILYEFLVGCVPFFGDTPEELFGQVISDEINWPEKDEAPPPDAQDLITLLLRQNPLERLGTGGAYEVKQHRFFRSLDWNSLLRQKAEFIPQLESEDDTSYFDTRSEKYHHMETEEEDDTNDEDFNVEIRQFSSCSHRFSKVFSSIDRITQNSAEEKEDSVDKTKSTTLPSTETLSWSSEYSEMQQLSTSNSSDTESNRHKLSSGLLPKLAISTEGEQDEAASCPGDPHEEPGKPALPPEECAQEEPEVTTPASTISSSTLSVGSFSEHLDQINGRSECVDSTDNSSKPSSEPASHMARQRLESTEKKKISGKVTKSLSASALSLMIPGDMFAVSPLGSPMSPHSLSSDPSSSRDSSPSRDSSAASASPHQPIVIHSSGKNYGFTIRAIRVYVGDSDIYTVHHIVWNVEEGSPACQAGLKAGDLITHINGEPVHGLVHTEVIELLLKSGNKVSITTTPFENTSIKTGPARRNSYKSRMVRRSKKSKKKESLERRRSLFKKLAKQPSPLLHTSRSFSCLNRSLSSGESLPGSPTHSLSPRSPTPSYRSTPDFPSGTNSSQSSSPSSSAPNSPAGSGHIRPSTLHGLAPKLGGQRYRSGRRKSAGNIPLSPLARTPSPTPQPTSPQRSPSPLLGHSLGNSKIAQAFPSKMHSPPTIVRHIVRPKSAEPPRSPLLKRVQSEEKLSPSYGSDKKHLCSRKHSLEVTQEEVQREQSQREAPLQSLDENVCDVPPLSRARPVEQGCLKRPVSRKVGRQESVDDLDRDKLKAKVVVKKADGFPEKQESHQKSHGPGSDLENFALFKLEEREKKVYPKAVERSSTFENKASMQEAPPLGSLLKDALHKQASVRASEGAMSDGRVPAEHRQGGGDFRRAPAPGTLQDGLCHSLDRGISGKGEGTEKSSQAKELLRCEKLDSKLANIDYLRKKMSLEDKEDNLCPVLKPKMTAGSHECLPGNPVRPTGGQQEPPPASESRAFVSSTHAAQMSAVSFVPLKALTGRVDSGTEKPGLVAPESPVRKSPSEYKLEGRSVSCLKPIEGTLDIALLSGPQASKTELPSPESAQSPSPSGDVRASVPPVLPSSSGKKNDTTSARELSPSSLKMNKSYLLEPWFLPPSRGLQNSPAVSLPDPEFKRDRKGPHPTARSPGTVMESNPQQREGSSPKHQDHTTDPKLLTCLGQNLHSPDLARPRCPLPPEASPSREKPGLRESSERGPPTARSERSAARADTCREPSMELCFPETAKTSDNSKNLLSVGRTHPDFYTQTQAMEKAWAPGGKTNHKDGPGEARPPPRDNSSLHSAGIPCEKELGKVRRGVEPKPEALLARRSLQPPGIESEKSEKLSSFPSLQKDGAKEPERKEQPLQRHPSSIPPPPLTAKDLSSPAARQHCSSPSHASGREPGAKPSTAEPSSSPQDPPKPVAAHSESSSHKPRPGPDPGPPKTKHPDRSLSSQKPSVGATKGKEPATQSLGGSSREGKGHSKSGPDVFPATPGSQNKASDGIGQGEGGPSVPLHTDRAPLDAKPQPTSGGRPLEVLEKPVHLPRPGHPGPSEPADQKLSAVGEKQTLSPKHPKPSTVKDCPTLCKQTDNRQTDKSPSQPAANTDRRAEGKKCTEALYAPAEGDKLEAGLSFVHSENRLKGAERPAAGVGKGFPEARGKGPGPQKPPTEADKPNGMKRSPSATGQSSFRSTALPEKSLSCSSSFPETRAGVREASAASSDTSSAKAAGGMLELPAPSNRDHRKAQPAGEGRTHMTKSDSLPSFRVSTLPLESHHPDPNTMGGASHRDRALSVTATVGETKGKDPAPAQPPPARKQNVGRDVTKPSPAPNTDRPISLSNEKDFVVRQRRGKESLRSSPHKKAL
inactive: erlotinib -0.016 | [1] 0.101 | [2] 0.082 | [3] 0.054 | [4] 0.032 | [5] 0.048 | [6] -0.086 | [7] -0.02 | [8] -0.007 | [9] -0.094

MAPK9 (UniProt P45984)
inactive: erlotinib 0.007 | [1] 0.027 | [2] 0.031 | [3] -0.02 | [4] 0 | [5] -0.02 | [6] -0.026 | [7] 0.202 | [8] 0.063 | [9] 0.016

MIF (UniProt P14174)
active: [2] 0.368
inactive: erlotinib 0.058 | [1] 0.128 | [3] 0.033 | [4] -0.07 | [5] 0.034 | [6] -0.037 | [7] -0.069 | [8] -0.057 | [9] -0.029

LMNB1 (UniProt P20700)
Sequence of UniProt P20700 (P20700 whole entry, looked up): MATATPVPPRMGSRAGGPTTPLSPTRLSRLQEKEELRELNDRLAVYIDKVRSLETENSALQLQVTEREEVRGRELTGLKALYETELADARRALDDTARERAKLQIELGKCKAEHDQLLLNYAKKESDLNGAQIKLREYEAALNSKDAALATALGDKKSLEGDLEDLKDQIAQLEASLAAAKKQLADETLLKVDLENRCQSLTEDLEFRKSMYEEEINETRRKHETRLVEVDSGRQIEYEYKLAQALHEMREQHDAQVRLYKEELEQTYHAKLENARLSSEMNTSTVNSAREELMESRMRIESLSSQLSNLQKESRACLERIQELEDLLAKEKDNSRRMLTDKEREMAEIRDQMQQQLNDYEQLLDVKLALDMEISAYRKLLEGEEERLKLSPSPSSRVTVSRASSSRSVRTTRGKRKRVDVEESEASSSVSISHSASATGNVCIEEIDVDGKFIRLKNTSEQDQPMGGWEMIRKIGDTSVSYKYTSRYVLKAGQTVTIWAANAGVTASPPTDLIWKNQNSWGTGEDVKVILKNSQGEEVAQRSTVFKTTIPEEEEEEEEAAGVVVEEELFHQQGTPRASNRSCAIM
inactive: erlotinib -0.06 | [1] 0.071 | [2] 0.001 | [3] 0.029 | [4] -0.073 | [5] 0.064 | [6] -0.07 | [7] -0.151 | [8] -0.079 | [9] 0.001

KIFBP (UniProt Q96EK5)
Sequence of UniProt Q96EK5 (Q96EK5 whole entry, looked up): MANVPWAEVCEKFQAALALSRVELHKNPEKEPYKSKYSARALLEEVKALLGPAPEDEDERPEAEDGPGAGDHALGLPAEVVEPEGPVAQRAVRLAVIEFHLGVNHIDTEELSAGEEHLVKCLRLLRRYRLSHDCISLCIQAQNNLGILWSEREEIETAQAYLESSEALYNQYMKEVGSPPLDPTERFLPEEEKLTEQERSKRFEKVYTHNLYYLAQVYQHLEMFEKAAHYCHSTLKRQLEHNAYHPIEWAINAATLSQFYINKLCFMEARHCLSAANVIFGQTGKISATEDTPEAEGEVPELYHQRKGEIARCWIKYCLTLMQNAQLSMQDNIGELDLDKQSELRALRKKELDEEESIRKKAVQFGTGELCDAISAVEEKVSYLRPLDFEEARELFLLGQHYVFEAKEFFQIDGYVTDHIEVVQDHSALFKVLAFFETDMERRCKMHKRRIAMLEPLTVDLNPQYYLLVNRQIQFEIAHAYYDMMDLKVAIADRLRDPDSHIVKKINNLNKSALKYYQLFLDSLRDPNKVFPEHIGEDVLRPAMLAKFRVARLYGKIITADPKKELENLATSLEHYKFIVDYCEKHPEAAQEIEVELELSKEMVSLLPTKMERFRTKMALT
inactive: erlotinib -0.034 | [1] 0.147 | [2] 0 | [3] 0.017 | [4] 0.074 | [5] -0.015 | [6] -0.008 | [7] 0.03 | [8] 0.014 | [9] -0.058

JMJD6 isoform 3 (UniProt Q6NYC1)
inactive: erlotinib -0.009 | [1] 0.011 | [2] 0.039 | [3] 0.044 | [4] 0.051 | [5] 0.03 | [6] 0.107 | [7] -0.037 | [8] -0.007 | [9] 0.181

IK (UniProt Q13123)
inactive: erlotinib 0.049 | [1] 0 | [2] -0.069 | [3] 0 | [4] 0.055 | [5] -0.022 | [6] -0.016 | [7] -0.11 | [8] -0.004 | [9] -0.065

MAP3K7 (UniProt O43318)
inactive: erlotinib 0.078 | [1] 0.009 | [2] -0.067 | [3] -0.091 | [4] 0.034 | [5] -0.031 | [6] -0.016 | [7] 0.113 | [8] -0.005 | [9] -0.168

ITIH4 (UniProt Q14624)
inactive: erlotinib -0.026 | [1] -0.072 | [2] 0.029 | [3] 0.091 | [4] 0.143 | [5] -0.039 | [6] 0.061 | [7] -0.06 | [8] -0.009 | [9] 0.079

INTS7 (UniProt Q9NVH2)
Sequence of UniProt Q9NVH2 (Q9NVH2 whole entry, looked up): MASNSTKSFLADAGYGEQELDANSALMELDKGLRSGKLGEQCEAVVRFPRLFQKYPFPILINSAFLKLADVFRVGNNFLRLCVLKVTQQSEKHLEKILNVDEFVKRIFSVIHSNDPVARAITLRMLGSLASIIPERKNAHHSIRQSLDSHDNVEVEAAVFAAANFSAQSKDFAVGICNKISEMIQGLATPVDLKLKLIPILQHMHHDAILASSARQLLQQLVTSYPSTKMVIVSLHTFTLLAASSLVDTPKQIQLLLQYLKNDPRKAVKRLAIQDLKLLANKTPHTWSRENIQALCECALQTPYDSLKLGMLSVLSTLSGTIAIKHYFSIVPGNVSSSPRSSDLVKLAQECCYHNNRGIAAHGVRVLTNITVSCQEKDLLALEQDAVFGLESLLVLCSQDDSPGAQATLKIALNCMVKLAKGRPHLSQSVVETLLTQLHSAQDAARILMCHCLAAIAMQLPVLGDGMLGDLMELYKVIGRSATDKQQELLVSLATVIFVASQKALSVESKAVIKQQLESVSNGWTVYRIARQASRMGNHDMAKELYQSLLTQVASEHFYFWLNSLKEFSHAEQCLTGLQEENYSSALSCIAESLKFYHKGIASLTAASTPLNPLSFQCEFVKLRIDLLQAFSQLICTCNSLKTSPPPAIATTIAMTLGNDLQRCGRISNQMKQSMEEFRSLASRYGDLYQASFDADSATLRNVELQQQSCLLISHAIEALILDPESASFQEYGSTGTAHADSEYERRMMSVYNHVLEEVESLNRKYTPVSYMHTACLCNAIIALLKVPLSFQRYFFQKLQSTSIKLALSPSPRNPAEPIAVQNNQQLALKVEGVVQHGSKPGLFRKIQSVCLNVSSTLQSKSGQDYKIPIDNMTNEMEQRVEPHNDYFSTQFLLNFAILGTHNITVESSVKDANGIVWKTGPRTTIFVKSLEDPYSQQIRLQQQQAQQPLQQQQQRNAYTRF
inactive: erlotinib 0.39 | [1] 0.067 | [2] -0.016 | [3] 0.046 | [4] -0.175 | [5] 0.036 | [6] -0.081 | [7] 0.022 | [8] -0.091 | [9] -0.009

INTS5 (UniProt Q6P9B9)
active: [2] -0.403
inactive: erlotinib -0.027 | [1] 0.025 | [3] -0.086 | [4] -0.023 | [5] 0.097 | [6] -0.138 | [7] -0.18 | [8] -0.126 | [9] -0.033

MED22 (UniProt Q15528)
Sequence of UniProt Q15528 (Q15528 whole entry, looked up): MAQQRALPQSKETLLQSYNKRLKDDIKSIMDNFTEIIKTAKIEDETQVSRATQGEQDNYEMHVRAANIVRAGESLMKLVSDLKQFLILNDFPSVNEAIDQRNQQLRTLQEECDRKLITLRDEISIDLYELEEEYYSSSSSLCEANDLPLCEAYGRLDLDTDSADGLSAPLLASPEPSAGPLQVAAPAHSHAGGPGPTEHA
inactive: erlotinib -0.11 | [1] 0.035 | [2] -0.013 | [3] -0.036 | [4] 0.061 | [5] -0.002 | [6] 0.022 | [7] -0.071 | [8] -0.156 | [9] 0.259
